In PubChem BioAssay (NCI):
This is part of a sample that, as a whole, favours compounds with a hit. Of some 79,000 tested, about 15% had one in any assay. Values without a mark were called inactive. The source made the active and inactive calls. Cut-off read from the data, not from the text of the source: active = growth inhibition above about 70%; inactive = the rest.

Assay: NCI Yeast Anticancer Drug Screen. Data for the rad52 strain (AID 147);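 note: 0% = growth of vehicle-treated control cultures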
Conditions: S. cerevisiae rad52 mutant growth inhibition, active compounds read high
Description: Growth inhibition of yeast strains with defined genetic alterations is measured as a screen for potential anti-cancer activity. Selected strains with alterations in DNA damage repair or cell cycle control were exposed to compounds and growth inhibition was measured relative to vehicle treated controls. The strain used in this assay is rad52

Cc1cc(N(CCOS(C)(=O)=O)CCOS(C)(=O)=O)ccc1C=Nc1ccc(-c2nc(Cc3ccccc3)sc2C)cc1
growth inhibition (at 1.2 µM): 9%
growth inhibition (at 3.7 µM): 52%
growth inhibition (at 11.0 µM): 84% (active)
growth inhibition (at 33.0 µM): 92% (active)
growth inhibition (at 100.0 µM): 96% (active)

CN(CCN(C)Cc1ccccc1)Cc1ccccc1
growth inhibition (at 1.2 µM): -5%
growth inhibition (at 3.7 µM): 8%
growth inhibition (at 11.0 µM): -4%
growth inhibition (at 33.0 µM): 19%
growth inhibition (at 100.0 µM): 2%

COc1cc(C2c3cc4c(cc3OC(OC(C)=O)C2C)OCO4)cc(OC)c1OC (stereo not given)
growth inhibition (at 1.2 µM): -1%
growth inhibition (at 3.7 µM): -2%
growth inhibition (at 11.0 µM): -2%
growth inhibition (at 33.0 µM): -5%
growth inhibition (at 100.0 µM): 82% (active)

c1ccc2c(c1)sc1c3cnccc3ccc21
growth inhibition (at 1.2 µM): 11%
growth inhibition (at 3.7 µM): 41%
growth inhibition (at 11.0 µM): 62%
growth inhibition (at 33.0 µM): 84% (active)
growth inhibition (at 100.0 µM): 86% (active)

Cc1ccccc1N=Cc1cc(Cl)ccc1O
growth inhibition (at 1.2 µM): -11%
growth inhibition (at 3.7 µM): -3%
growth inhibition (at 11.0 µM): 4%
growth inhibition (at 33.0 µM): 21%
growth inhibition (at 100.0 µM): 96% (active)

NCCNCCNc1ccc(NCCNCCN)c2c1C(=O)c1c(O)ccc(O)c1C2=O
growth inhibition (at 1.2 µM): 34%
growth inhibition (at 3.7 µM): 48%
growth inhibition (at 11.0 µM): 91% (active)
growth inhibition (at 33.0 µM): 93% (active)
growth inhibition (at 100.0 µM): 85% (active)

CCCC/C=C/C(C)(C(=O)OCC)C(=O)OCC
growth inhibition (at 1.2 µM): -5%
growth inhibition (at 3.7 µM): -5%
growth inhibition (at 11.0 µM): -1%
growth inhibition (at 33.0 µM): 4%
growth inhibition (at 100.0 µM): 22%

CC(=O)OCC1OC2OC(=O)NC2C(OC(C)=O)C1OC(C)=O (stereo not given)
growth inhibition (at 1.2 µM): -3%
growth inhibition (at 3.7 µM): -1%
growth inhibition (at 11.0 µM): 0%
growth inhibition (at 33.0 µM): 1%
growth inhibition (at 100.0 µM): -3%
